Screening data: PubChem BioAssay, National Center for Advancing Translational Sciences (NCATS)
Only some compounds are listed: those with a hit (about 8.7% of all), similar ones and a draw of the others.
Pf growth 48h: inhibits P. falciparum growth in the first generation, 48 h. Potency, µM (series often up to 28.7 µM), for inactives: at the top dose activity change, negative = inhibition, hits mostly inhibitors. 5.9% of 310,000 active. AID 504832. P. falciparum luciferase growth in erythrocytes, 48 h
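Growth was read as firefly luciferase luminescence after a 48 h, 37 C, 5% CO2 exposure of compounds to reporter-bearing P. falciparum cultures (0.1% parasitemia, 2% hematocrit final) in Albumax-supplemented RPMI 1640.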
VACV mCherry inh: vaccinia inhibition (mCherry reporter); Vaccinia virus mCherry reporter infection, fluorescence; 0.63% of 310,000 active; Potency, µM (highest dose often 36.5 µM), for the others: at the top dose activity change, negative = inhibition, hits mostly inhibitors; calls by dose curve; tested in A549 cells; also: nearly all actives have a fitted effect of over 35% in size
Pf growth 96h: P. falciparum growth inhibition at 96 hour, primary screen for plastid delayed-death inhibitors | 6.9% of 320,000 active | Potency, µM (series often up to 28.7 µM), inactives show at the top dose activity change, negative = inhibition, hits mostly inhibitors | P. falciparum luciferase reporter growth, 96 h
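Luminescence readout: decreased luciferase signal marks inhibited growth of reporter-expressing P. falciparum in infected red cells (2% hematocrit, 0.05% parasitemia final), exposed to compound two generations (96 h, 37 C, 5% CO2).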
VACV Venus inh: vaccinia inhibition (Venus reporter) | Vaccinia virus Venus reporter expression, fluorescence | 0.46% of 330,000 active | Potency, µM (top dose mostly 36.5 µM), inactives show at the highest dose activity change, negative = inhibition, usual class: inhibitors; calls by dose curve; tested in A549 cells; also: nearly all actives have a fitted effect of over 30% in size
AMA1 RON2 block: disrupts binding of P. falciparum AMA1 to RON2; Potency, µM (titrated, usually from 58.2 µM), without a hit: top-dose activity change, negative = inhibition, hits mostly inhibitors; 0.2% of 360,000 active; AlphaScreen AMA1-biotinylated RON2 peptide binding; AID 720542;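 also: 0% = vehicle wells and -100% = peptide control; nearly all actives have a fitted effect of over 45% in size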
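AMA1 (3D7) with his tag at 25 nM final met compounds first, then biotinylated RON2 peptide at 25 nM; detection used donor plus acceptor beads, 10 µg/mL apiece, read by AlphaScreen after 30 min at room temperature.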
* marks the source's active call; other numbers are inactive results; i = inactive; ? = inconclusive; . = not tested or not shown; [ ] = dose if it differs, or a comment. Unless noted, calls follow the shape of the dose curve; as a rule, active = well fitted curve in the direction sought with a large enough effect; inconclusive = small, poorly fitted or top-dose-only effect, or another doubt; inactive = no such curve, though single readings can be large; an effect the other way counts as inactive or inconclusive. Unless noted, % is scaled to controls: 0 for no effect and ±100 for the full control effect; potency is read from the fitted curve at half-maximal effect.

SMILES	Pf growth 48h	VACV mCherry inh	Pf growth 96h	VACV Venus inh	AMA1 RON2 block
Cc1ccc(CCNC(=O)c2cccc(Nc3nc4ccccc4nc3-n3nc(C)cc3C)c2)cc1	.	-7%	.	-15%	.
O=C(c1cccs1)N1CCCc2cc(NS(=O)(=O)c3ccc(F)cc3)ccc21	.	-13%	.	-13%	.
O=C(NCc1ccccc1)C1COc2ccccc2O1 (stereo not drawn)	121%	-13%	34%	-6%	8%
c1ccc(-c2ccc(C3=Nn4c(Cn5nnc6ccccc65)nnc4SC3)cc2)cc1	?	.	9.3µM*	-23%	-4%
COc1ccc(-c2cc3nc(C)cc(NCCO)n3n2)cc1	-28%	-2%	4.7µM*	-10%	6%
Cc1cccc(N2CCN(CCCNC(=O)c3nnc(Cc4c(F)cccc4Cl)o3)CC2C)c1 (stereo not drawn)	.	i	.	-21%	.
CCOC(=O)c1[nH]c2ccc(C)cc2c1NC(=O)CN1CCCCC1	?	.	35%	-30%	-2%
CC(Oc1ccc(Br)cc1)C(=O)Nc1cc(S(=O)(=O)N2CCOCC2)ccc1N1CCCC1 (stereo not drawn)	?	?	13µM*	-6%	-7%
O=C(CSc1nc2ccccc2c(=O)n1-c1ccc(F)cc1)Nc1ccc(Cl)c(S(=O)(=O)N2CCOCC2)c1	9.3µM*	1%	5.9µM*	-8%	-10%
CCCCCOc1ccc(Cn2c(=O)oc3ccc(C)cc32)cc1OC	.	-9%	.	-6%	.
O=S(=O)(Nc1cc(Sc2cccc3cccnc23)c(O)c2ccccc12)c1ccc(F)cc1	2.6µM*	?	7%	56%	-13%
COCCNC(=O)c1cc2c(=O)[nH]c3ccccc3c2s1	?	-11%	1.2µM*	-1%	2%
COc1ccc(-c2nnc(SCC(=O)NCc3ccccc3)nc2-c2ccc(OC)c(OC)c2)cc1OC	.	?	.	-30%	.
CC(C(=O)Nc1ccccc1C(F)(F)F)n1nc(-c2ccccc2)c2c(c1=O)CCCC2 (stereo not drawn)	.	-11%	.	-13%	.
CCn1cnc2c1c(=O)n(Cc1cccc([N+](=O)[O-])c1)c(=O)n2Cc1ccccc1	8.3µM*	-25%	?	-8%	-16%
CCN(CC)CCNC(=O)c1cc(-c2cccnc2)nc2ccc(S(=O)(=O)N3CCC(C)CC3)cc12	?	.	13µM*	.	-2%
Cc1cccc(/C(N)=N/OC(=O)Cc2cccc3ccccc23)c1	-25%	i	?	-8%	-2%
O=C(O)c1ccccc1C(=O)c1ccc(-c2ccccc2)cc1	22%	.	?	.	-8%
O=C(CNCC1CCCO1)Nc1ccc([N+](=O)[O-])cc1C(=O)Nc1ccccc1F (stereo not drawn)	?	-20%	5.9µM*	-5%	123%
CCN(CC)c1nc(N)c2c(N)n(-c3ccccc3C)c(=S)c(C#N)c2c1C#N	12%	.	.	.	9%
CC(C)CNC(=S)NC1CC2CCCC(C1)N2Cc1ccco1 (stereo not drawn)	-17%	-17%	12µM*	-25%	-5%
CCOc1ccc(OCc2ccc(C(=O)OCc3ccccn3)o2)cc1	143%	-18%	10µM*	-6%	9%
O=C(CCc1ccccc1)NC1CC(=O)N(c2cccc(F)c2)C1 (stereo not drawn)	.	-9%	.	-10%	.
Cc1cccc(C(=O)N2CCN(c3ccc([N+](=O)[O-])c(N4CCOCC4)c3)CC2)c1	?	?	?	-25%	-22%
Cc1ccc(-c2nnc(Nc3ccc(C(N)=O)cc3)c3ccccc23)cc1S(N)(=O)=O	.	-3%	.	7%	.
SMILES	Pf growth 48h	VACV mCherry inh	Pf growth 96h	VACV Venus inh	AMA1 RON2 block
CCCCCCN(C(=O)CCCCCN1C(=O)NC(c2ccc(-c3ccccc3)cc2)C(C(=O)OCc2ccccc2)=C1C)C(C(=O)NCCCC)C1CCCCC1 (stereo not drawn)	0.83µM*	.	2.6µM*	.	.
CCCc1nc2oc3c(NCC4CCCO4)ncnc3c2c2c1COC(C)(C)C2 (stereo not drawn)	-26%	.	12%[5.75 µM]	.	-8%
COc1cccc(C(=O)N(Cc2cc3cc(C)ccc3[nH]c2=O)C(C)C)c1	7.4µM*	-11%	3.7µM*	-3%	12%
COCCN=c1scc(-c2cccs2)n1/N=C(\C)c1ccco1	13%	.	?	.	2%
CC1(C)CC(=O)C2=C(C1)OC(N)=C(C#N)C21C(=O)N2CCCc3cccc1c32 (stereo not drawn)	-19%	-11%	3%	-6%	-3%
CCOC(=O)c1c(C)n(-c2ccc(F)cc2)c2ccc(O)cc12	2.6µM*	.	6%	.	-10%
O=C(Nc1nc2c(F)cc(F)cc2s1)C1CCN(C(=O)c2ccc(F)cc2)CC1	91%	i	117%	-2%	8%
CCN(c1ccccc1)S(=O)(=O)c1ccc(Cl)c(NC(=O)CN2CCCCCC2)c1	5.9µM*	-18%	?	-14%	-19%
COc1ccc(C(C(=O)NCC2CCCO2)N(C(=O)c2snc(C(N)=O)c2N)c2ccccc2C)cc1OC (stereo not drawn)	12µM*	-20%	34%	-16%	-4%
CN(C)c1ccc(/C=C/c2ccnc3ccccc23)cc1Cl	.	-4%	.	-18%	.
CCC1CN(Cc2cccn2-c2ccccn2)Cc2cc(OC)ccc2O1 (stereo not drawn)	.	-9%	.	5%	.
COc1cc(OC)c(C(=O)NNC(=S)NC2CCCCC2)cc1OC	3%	i	0%	-3%	60%
CCC(=O)NC(=S)NNC(=O)c1ccc([N+](=O)[O-])cc1	?	.	13µM*	.	?
COc1ccc2nc(C)cc(Nc3ccc(N4CCN(C)CC4)cc3)c2c1	0%[0.00184 µM]	?	?	10µM*	-11%
O=C(NCCN1CCCCC1)c1cc(OCC(F)(F)F)ccc1OCC(F)(F)F	45%	?	53%	-4%	-5%
COc1ccc(C(=O)NCc2ccc3c(c2)CCN3C(C)=O)cc1OC	.	-14%	.	-17%	.
COc1ccc(-c2nc3n(n2)C(c2ccc(OC)c(OC)c2)C(C(=O)Nc2cccnc2)=C(C)N3)cc1 (stereo not drawn)	.	i	.	-8%	.
CN(C)S(=O)(=O)N1CCC(Oc2ccc(C(=O)NC3Cc4ccccc4C3)cc2)CC1	?	.	?	.	-2%
COc1ccc(CCNC(=O)Cn2cnc3c(cnn3C(C)(C)C)c2=O)cc1OC	7%	-20%	10µM*	-13%	-14%
